Results published in PubChem BioAssay AID624464 (National Center for Advancing Translational Sciences (NCATS), 2012).
Among all 360,000 compounds or so, about 810 (0.23%) were called active. The entries come from a sample that favours actives as a whole. Unmarked numbers belong to inactive results. No stated cut-off is given here; in the data, active means potentiation above about 50%; inconclusive means mostly about 30% to 49%; inactive means weaker than that.

Target: D(2) dopamine receptor (Homo sapiens) (UniProt P14416)
Assay: Beta-Arrestin HTS for Positive Allosteric Modulators of the Human D2 Dopamine Receptor: Potentiators
Details: DiscoveRx D2 beta-arrestin cells, luminescence, 90 min; hits give high values; 100% = 57 uM dopamine signal
From the text: There is great interest in identifying small molecule ligands for G-protein coupled receptors (GPCRs) as nearly 50% of all FDA-approved drugs target these important receptor proteins. […] Amongst the dopamine receptors (DARs), the D2 is arguably one of the most validated drug targets in neurology and psychiatry. For instance, all receptor-based antiparkinsonian drugs primarily work via stimulating the D2 DAR, whereas all FDA-approved antipsychotic agents are antagonists of this receptor. The D2 DAR is also therapeutically targeted in other disorders such as restless legs syndrome, tardive dyskinesia, Tourette's syndrome, and hyperprolactinemia.
To this end, a miniaturized qHTS screen was developed to be screened against the Molecular Libraries Small Molecule Repository (MLSMR). This assay seeks to identify potentiators against the D2 DAR.
NIH Molecular Libraries Probe Production Network [MLPCN]
NIH Chemical Genomics Center [NCGC]
PI Name: David Sibley, National Institutes of Neurological Disorders and Stroke
DiscoveRx D2 cells were thawed from frozen stock and seeded at 2,100 cells/ 3 uL/well media (DiscoveRx Plating Reagent 2) with MultiDrop Combi dispenser (Thermo Scientific, Logan, UT) onto white tissue culture treated 1536-well Aurora plates (Brooks Automation, Chelmsford, MA) and allowed to attach overnight at 37 deg C, 5% CO2. Next, 23 nL/well of compound solutions in DMSO were added with a pintool transfer (Kalypsis, San Diego, CA). As the positive control, 1 uL/well dopamine (EC100, 57 uM final concentration) diluted in buffer (HBSS + 10 mM HEPES + SMB + 0.1 %Tween-20) was dispensed to 1 column of each plate. EC20 (Dopamine at 50 nM final concentration) was dispensed to the rest of the plate except columns 1 &2 which were used as negative control (EC=0, buffer only), 1 uL/well as well. The cells were stimulated by compounds and dopamine for 90 minutes at 37 deg C, 5% CO2, after which 1.5 uL/well of DiscoveRx detection reagent was added with BioRAPTR FRD dispenser. The detection reagent was prepared by mixing of Galacton Star Substrate, Emerald II solution and PathHunter buffer (supplied by the assay kit) together at 1:5:19 proportion accordingly just prior to dispensing. The plates were incubated at ambient temperature for 1 hour and then the luminescent signal was read on ViewLux plate reader (PerkinElmer, Waltham, MA).

Chain of D(2) dopamine receptor (Homo sapiens) (P14416 whole entry, looked up): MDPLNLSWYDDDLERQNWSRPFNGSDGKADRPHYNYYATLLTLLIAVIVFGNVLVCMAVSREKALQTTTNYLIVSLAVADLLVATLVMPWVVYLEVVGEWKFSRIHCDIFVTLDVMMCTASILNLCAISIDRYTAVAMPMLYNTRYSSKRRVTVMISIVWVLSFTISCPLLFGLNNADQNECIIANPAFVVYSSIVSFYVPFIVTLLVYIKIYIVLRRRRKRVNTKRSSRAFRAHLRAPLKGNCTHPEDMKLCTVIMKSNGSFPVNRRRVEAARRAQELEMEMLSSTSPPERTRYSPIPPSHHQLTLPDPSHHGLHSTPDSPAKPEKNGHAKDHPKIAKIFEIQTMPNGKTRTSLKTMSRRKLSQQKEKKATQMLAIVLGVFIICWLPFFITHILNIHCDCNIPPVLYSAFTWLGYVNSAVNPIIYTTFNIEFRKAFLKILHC

Row | SMILES | potentiation
1 | Cc1ccc(NC(=O)CS(=O)CC(=O)N(c2ccccc2)C(C)C(=O)NC2CCCC2)cc1 (centres undefined) | -14.4%
2 | CCN(CC)CCCC(C)n1c2nc(=O)[nH]c(=O)c-2nc2cc(Cl)ccc21 (centres undefined) | 80.2% (active)
3 | NC(=O)c1cc(S(=O)(=O)N2CCCC2)ccc1OCc1ccc(F)cc1 | -13.4%
4 | COc1ccc(N2CC(C(=O)NCCS(=O)(=O)N3CCN(c4ccccc4)CC3)CC2=O)cc1 (centres undefined) | -8.09%
5 | COc1cccc(CNc2ncc(-c3ccccc3)n2C)c1 | -30.3%
6 | CN(CC(=O)Nc1ccccc1Cl)C(=O)c1ccccc1SCC(=O)N1CCCC1 | -9.34%
7 | CCC(C)c1ccccc1NC(=O)CN(C)CC(=O)Nc1ccccc1SC (centres undefined) | 1.68%
8 | CCc1ccnc(NC(=O)Nc2ccc(OCc3ccccc3)cc2)c1 | -1.75%
9 | COc1ccc(O)c(C(=O)c2cnc3c(c2)c(-c2ccc(F)cc2)c(C#N)c(=O)n3C)c1 | 11.8%
10 | Cc1ccc(-c2cn3cc(C)ccc3n2)cc1 | 6.89%
11 | N/C(=N\OC(=O)Cc1ccccc1[N+](=O)[O-])c1ccc(Br)cc1 | 18.7%
12 | O=C(C/C(=N\NC(=O)c1ccccc1Br)C(F)(F)F)c1cccs1 | -15%
13 | CCOc1ccc(CCNC(=O)CCc2nnc3ccc(N4CCCC4)nn23)cc1OCC | 2.77%
14 | COc1ccccc1C(=O)Nc1ccc(OCc2nnc3c4ccccc4c(C)nn23)cc1 | 9.9%
15 | COc1cccc(NC(=O)C2(C)CCN2C(=O)CCC2CCCC2)c1 (centres undefined) | -1.05%
16 | CN(C)S(=O)(=O)c1ccc(N2CCCC2)c(C(=O)NCc2ccccc2)c1 | -8.01%
17 | CC(OC(=O)c1ccccc1NCCO)C(=O)Nc1ccnn1C(C)C (centres undefined) | -3.07%
18 | Cc1ccc(NC(=O)COC(=O)CN2CCCCCC2=O)c(C)c1 | -1.65%
19 | Cc1ccc(S(=O)(=O)N(CCCN(C)C)Cc2ccc3c(c2)OCO3)cc1 | -10.1%
20 | CC(NC(=O)CC1SC(N)=NC1=O)c1ccccc1 (centres undefined) | -0.5%
21 | CN(CC(=O)Nc1c(Cl)cccc1Cl)C(=O)CC1OC(=O)c2ccccc21 (centres undefined) | -2.61%
22 | COc1cccc(CNC(=O)Cn2c(=O)oc3cc(S(=O)(=O)N4CCCCC4)ccc32)c1 | -3.62%
23 | CCCC(=O)N1CCC1(C)C(=O)NCc1ccc(C(C)C)cc1 (centres undefined) | -0.154%

Row | SMILES | potentiation
24 | Cc1c2cn[nH]c(=O)c2c(C)n1Cc1ccc(F)cc1 | -5.05%
25 | O=C(CC(CC(=O)c1ccccc1)c1ccco1)c1ccccc1 | -4.42%
26 | O=C(NCCc1nnc2ccc(SCC(=O)N3CCOCC3)nn12)c1ccccc1 | 1.02%
27 | Nc1ccc(-n2nncc2-c2ccco2)cc1 | -3.62%
28 | COc1cccc2oc(CCc3ccccc3)cc(=O)c12 | -6.37%
29 | Cc1occc(=O)c1OCc1c(Cl)cccc1Cl | -9.29%
30 | COc1ccc(/C=C(\NC(=O)c2ccc(OCC(C)C)cc2)C(=O)OCc2ccco2)cc1 | -7.94%
31 | COc1ccc(N(C(=O)c2cccnc2)S(=O)(=O)c2ccc(OC)c(OC)c2)cc1 | 0.917%
32 | O=C1CSC(c2cccc(F)c2)N1c1ccc(O)cc1 (centres undefined) | -4.16%
33 | Cc1ccc(NC(=O)CN(C)S(=O)(=O)c2cnc[nH]2)cc1C | -13%
34 | CC1CCN(C(=S)c2cccc([N+](=O)[O-])c2)CC1 | -3.98%
35 | COC(=O)c1cc(Oc2ccc(S(=O)(=O)N3CCOCC3)cc2[N+](=O)[O-])cc(C(=O)OC)c1 | -0.101%
36 | COCCn1c(=O)[nH]c(=O)c2cc(C(=O)c3cc(OC)ccc3O)cnc21 | -0.0764%
37 | Cc1coc2c(O)cc3c(c12)OC1(N2CCCCC2)C(=O)NCCCC31 (centres undefined) | 70.8% (active)
38 | O=C(c1cccnc1)N(c1cc2sc(=O)oc2c2ccccc12)S(=O)(=O)c1ccccc1 | 61.6% (active)
39 | Cc1cc(N2CCCC2=O)cc(C)c1S(N)(=O)=O | -18.2%
40 | COc1cccc(-c2cnc(OC(C)(C)C)nc2OC(C)(C)C)c1 | -5.2%
41 | CCc1nc2ccc(C(=O)N(C)CCN(C)C)cn2c1N(CC)CCOC | -8.24%
42 | COc1cc(C(=S)N2CCOCC2)cc(OC)c1OC(=O)c1ccc([N+](=O)[O-])cc1[N+](=O)[O-] | 136% (active)
43 | Cn1ncc2c(N3CCCCC3)nc(NCCCO)nc21 | -3.76%
44 | O=C1Oc2ccccc2C(=O)/C1=C/c1ccccc1O | 1.41%
45 | CCOc1ccc(N2C(=O)CC(N(O)c3ccccc3)C2=O)cc1 (centres undefined) | 51.5% (active)
46 | O=C(Oc1ccc(Br)cc1C(=S)N1CCOCC1)c1cccc([N+](=O)[O-])c1 | -0.594%

Row | SMILES | potentiation
47 | COc1ccc(OC)c(S(=O)(=O)N2CCCC(C(=O)N3CCC(C(N)=O)CC3)C2)c1 (centres undefined) | 7.76%
48 | COc1ccc(CCNC(=O)CCn2c(=O)c3ccccc3n(CC(=O)NCC3CCCO3)c2=O)cc1OC (centres undefined) | -2.84%
49 | Nc1nc(SCC(=O)NCCN2CCOCC2)nc2sc3c(c12)CCC3 | -8.51%
50 | CCOC(=O)c1cc(-c2sc(NC(=O)c3ccccc3)nc2C)n(-c2ccc(Br)cc2)n1 | 2.35%
51 | CC(C)(C)N(Cc1ccccc1)C(=O)COC(=O)CCc1c[nH]c2ccccc12 | 10.1%
52 | COc1cccc(N=c2oc3c(C)ncc(CO)c3cc2C(N)=O)c1 | -0.831%
53 | CC1(C)C(=O)CCC2(C)C1=CCC1C2C(=O)CC2(C)C1CCC2(O)C(=O)CO (centres undefined) | -30.8%
54 | Oc1ccc(-c2onc3ccc(Cl)cc23)cc1 | 50.4% (active)
55 | CCCc1cc(=O)[nH]c2nnc(SCC(=O)Nc3nnc(SCC)s3)n12 | -13.8%
56 | CC12CN3CCN(CC(C3)/C1=N\NC(=O)c1ccccc1N)C2 | -0.591%
57 | CNc1cnc(-c2cc(OC)c(OC)c(OC)c2)cn1 | 0.325%
58 | Cc1ccc(Cc2c(-c3ccco3)nc3ccc(Cl)cn23)cc1 | -4.9%
59 | COc1cc([N+](=O)[O-])cc([N+](=O)[O-])c1NC(=O)N1CCOCC1 | -13.5%
60 | Cc1cc(C)n(CC(=O)Nc2ccc([N+](=O)[O-])cc2)n1 | 70.7% (active)
61 | Cc1ccc(N(CC(=O)NCC2CCCO2)C(=O)CNS(=O)(=O)c2ccc(Cl)cc2)cc1 (centres undefined) | 0.715%
62 | C=CCSc1ccc(S(=O)(=O)N2CCN(C)CC2)cn1 | -3.17%
63 | Cn1cc(/C=C/C(=O)N2CCCC(C(=O)c3ccc(C(F)(F)F)cc3)C2)cn1 (centres undefined) | -1.59%
64 | CCCCn1c(N)c(N(CCC(C)C)C(=O)c2ccc(COc3ccccc3)o2)c(=O)[nH]c1=O | -0.984%
65 | CCOC(=O)C1(Cc2cccc(OC)c2)CCN(Cc2csc(C(C)=O)c2)CC1 | -21.6%
66 | O=C(NC(C(=O)NCCN1CCOCC1)C12CC3CC(CC(C3)C1)C2)C1CCCCC1 (centres undefined) | -3.19%
67 | Cc1csc(NC(=O)C2CCCN2C(=O)OCC(C)C)n1 (centres undefined) | -5.09%
68 | CC(C)NC(=O)C1(C)CCCCCN1C(=O)c1ccc(-c2ccccc2)cc1 (centres undefined) | -9.96%
69 | CCCCC(=O)N1CC2(C)CN(C(=O)CCCC)CC(C)(C1)C2=O | 12.6%

Row | SMILES | potentiation
70 | Cc1ccc(S(=O)(=O)N2CCOCC2)cc1C(=O)NC(=S)N(Cc1ccccc1)C(C)C | 10.6%
71 | COc1cccc2c1C(=O)c1c(O)c3c(c(O)c1C2=O)CC(O)(C(C)=NNC(=O)c1ccc(Cl)c(Cl)c1)CC3OC1CC(N)C(O)C(C)O1 (centres undefined) | -9.55%
72 | CCOC(=O)C1C(c2ccc(O)cc2)NC(=O)NC1(O)C(F)(F)F (centres undefined) | -0.717%
73 | O=C1NC(c2ccc(-c3ccccc3[N+](=O)[O-])o2)C(C(=O)c2ccc(Cl)cc2)C(O)(C(F)(F)F)N1 (centres undefined) | 55.4% (active)
74 | Cc1cccnc1NC(=O)CSc1nnc(COc2ccc(C(C)C)cc2)n1C | -13.7%
75 | COc1ccc(C(=O)C[n+]2ccc(N)c(C)c2C)cc1 | -3.23%
76 | CC1(C)CC(=O)C(C=NCc2cccnc2)=C(O)C1 | 0.0734%
77 | CC1=C(C(=O)N(C(C)C)C(C)C)CC(CC(=O)NCC2CCCCC2)C(=O)N1Cc1ccccc1 (centres undefined) | 1.77%
78 | N/C(=N\OC(=O)c1ccc2c(c1)OCO2)c1ccc(Br)cc1 | 24.5%
79 | CS(=O)(=O)c1sc(C(=O)NC(=S)Nc2ccc(OC(F)(F)F)cc2)c2c1C=CCC2 | -5.92%
80 | C[C@H]1CN([C@@H](C)CO)C(=O)c2cc(-c3cccc(F)c3)cnc2O[C@@H]1CN(C)S(C)(=O)=O | 7.41%
81 | C[C@@H](NC(=O)[C@@H]1Cc2ccccc2CN1)C(=O)NC1CCCC1 | -3.01%
82 | CCN(c1cccc(C)c1)S(=O)(=O)c1ccc(-c2coc(C)n2)cc1 | -22%
83 | O=C(NCc1ccccc1)C(c1ccccc1)N(C(=O)c1csnn1)c1ccc(F)cc1 (centres undefined) | 0.0815%
84 | COC(=O)[C@H]1C[C@H](OC(=O)NCc2ccccc2)[C@@]2(O)CN(S(=O)(=O)c3ccc(C)cc3)CC2[C@H]1C(=O)OC (some centres undefined) | -0.0644%
85 | CCOC(=O)CSc1nc2ccc(C)cc2n2cnnc12 | 0.488%
86 | CCC(C)CCN1CCN=C1N(C)C (centres undefined) | -8.79%
87 | COc1cc(C(=O)N2CCN(S(=O)(=O)c3ccc(C(C)C)cc3)CC2)ccc1OCC(=O)N1CCOCC1 | 0.615%
88 | Cc1ccc(OCc2nnc(SC3CCc4ccccc4C3=O)n2C)cc1 (centres undefined) | 51.4% (active)
89 | CC1(C)CC(=O)C=C(NCCN2CCNCC2)C1 | -7.29%
